Assay results as given in PubChem BioAssay AID1259415 (National Center for Advancing Translational Sciences (NCATS), 2018).
Screen size: about 410,000 compounds; about 18,000 (4.4%) were called active. About 7% were inconclusive and are not listed. The sample as a whole holds a higher share of actives than the screen did. A number with no mark means an inactive call. No stated cut-off is given here; in the data, active means activity change below about -60%; inconclusive means no clear call, values can overlap the other calls; inactive means above about -39%.

assay: qHTS Assay for inhibitors of the human cytomegalovirus (HCMV); details: HFF cells, HCMV-luciferase reporter, 72 h; at 57.5 µM; stronger effect = lower value
Excerpt: NCGC Assay Overview: Infection with human cytomegalovirus (HCMV) continues to pose significant threats for pregnant women and immunocompromised hosts. HCMV causes serious morbidity and mortality in transplant recipients, and congenital HCMV is the leading infectious cause of mental retardation and deafness in children. In the 1990s, the annual costs associated with the disease burden of congenital CMV were estimated at around $2 billion. A HCMV vaccine is not available yet and HCMV therapies result in intolerable side effects and emergence of drug resistant viruses. […] Towards this goal we have developed and characterized a luciferase HCMV reporter that was initially used in 96 well plates and then optimized to 1536-well plates for utilization in screening of the MLSMR collection, the NGCG diversity collection and the NCGC Pharmaceutical Collection of approved and investigational drugs.
NCGC Assay Protocol Summary:
This is a cell-based assay for HCMV inhibition in HFFs cells. The screening used 2 compound doses and the HCMV-luciferase at MOI of 1 PFU/cell. Cells were treated and infected with HCMV. At 72 h post infection cell lysates were collected and luciferase activity was determined using the Glomax-Multi + Detection System (Promega, Madison, WI). Data were normalized to the controls for basal activity (buffer only) and known HCMV inhibitors Salinmoycin.
1536-well assay protocol for the assay:
(1) Add 3 ul CMV/HFF cell culture. 1000 cells/well in DMEM nirmal media.
(2) Incubate 16 hr at 37C.
(3) Add 23 nl control compound, 10uM of Salinomycin.
(4) Add 23 nl compounds in DMSO solution.
(5) Add 3 ul CMV suspension. Final 1 puf/ul, Virus stock 2000pfu/ul
(6) Incubate 72 hrs at 37C.
(7) Add 4 ul OneGlo Luc Reagent.
(8) Incubate 5 min at room temperature.
On the % scale 0 is the no-effect control and ±100 the full control effect.

| Compound | activity change, negative = inhibition |
| --- | --- |
| Cn1c(=O)n(Cc2c(F)cccc2Cl)c(=O)c2c1nc1n2CCN1c1ccc(F)cc1 | 17.8% |
| Cc1ccc(C)c(Cn2c(C)c(CNCc3ccc(F)cc3)c(C(=O)O)c2C)c1 | 18.1% |
| CCOc1ccc(S(=O)(=O)N2CCCCC2)cc1NC(=O)CN1CCCC1c1cccs1 (stereo unspecified) | -90% (active) |
| COc1ccc(C(=O)Oc2cc(/C=N/NS(=O)(=O)c3ccc(C)cc3)ccc2OC)cc1 | -102% (active) |
| CC(C)(C)N1C(=O)c2c(C(=O)OCc3ccccc3)[nH]c(-c3ccccc3)c2C1=O | -12.2% |
| CCOc1cc(-c2cc(-c3ccc(NC(C)=O)cc3)nc(N)c2C#N)ccc1O | -70.4% (active) |
| O=c1cc(CSc2ncn[nH]2)[nH]c2ccc(F)cc12 | 10.7% |
| Cc1ccc(CNC(=O)CSC2=Nc3ccccc3C3=NC(C)C(=O)N23)cc1 (stereo unspecified) | -13.2% |
| CC(=N\NC(=O)c1cc(Br)ccc1O)/C(=N/O)C(=O)Nc1ccccc1 | 0% |
| O=c1cc2nc(-c3ccccc3)nc(SCCOc3ccc(Cl)cc3)n2[nH]1 | 5.21% |
| Cc1ccc2nc(COc3cccc(NC(=O)c4cccc(Cl)c4)c3)cc(=O)n2c1 | 9.28% |
| Cc1c(C(=O)NCc2ccccc2)cnn1-c1ccccc1 | -15.9% |
| CCC(=O)c1ccc(OCC(O)Cn2nc(C)c(C(C)=O)c2C)cc1 (stereo unspecified) | -74.9% (active) |
| O=C(O)c1ccc(Cn2cnc3c(=S)nc[nH]c32)cc1 | 1.65% |
| Cc1ccc(C(NC(=O)C2CCN(CCOc3ccc(Cl)cc3Cl)CC2)c2ccccn2)cc1 (stereo unspecified) | 23.2% |
| CC(C)(C)c1ccc(S(=O)(=O)Nc2ccc(O)c(Sc3nc4ccccc4s3)c2)cc1 | -13.2% |
| CN(C)C(CNC(=O)c1cccc(C#N)c1)c1ccco1 (stereo unspecified) | -2.12% |
| CC(C)=CCc1c(O)c(CC=C(C)C)c2occ(-c3ccc(O)cc3)c(=O)c2c1O | -100% (active) |
| CC[C@]1(O)C[C@@H]2CN(CCc3c([nH]c4ccccc34)[C@@](C(=O)OC)(c3cc4c(cc3OC)N(C)[C@H]3[C@@](O)(C(=O)OC)[C@H](OC(C)=O)[C@]5(CC)C=CCN6CC[C@]43[C@@H]65)C2)C1 | -99.7% (active) |
| Cc1ccccc1NC(=O)CN1C(=O)C(C)(C)c2ccccc21 | -4.1% |
| COc1ccc(-n2ncc3c2CC(C)(C)CC3NC(=O)CCc2c(C)nn(C)c2C)cc1 (stereo unspecified) | -35% |
| COC(=O)c1cccc(C(=O)N2CCCC(Nc3ccc4c(c3)OCCO4)C2)c1 (stereo unspecified) | -15.6% |
| Cc1ccc2c(=O)c(C(=O)c3ccc(F)cc3)cn(CC(=O)NC3CCCCC3)c2n1 | 6.71% |

| Compound | activity change, negative = inhibition |
| --- | --- |
| COc1ccc(SSc2ccc(OC)cc2C(=O)O)c(C(=O)O)c1 | 4.79% |
| Cc1ccc(CNC(=O)CCc2c(C)nc3nc(CNC(=O)OC(C)(C)C)nn3c2C)cc1 | -10.3% |
| Cc1ccc(-c2nc(S(=O)(=O)c3ccc(C)cc3)c(N3CCCCCC3)o2)cc1 | -3.36% |
| C/C(=N\NC(=O)c1cc2c(s1)CCC(C)C2)c1cccnc1 (stereo unspecified) | -78.9% (active) |
| CC(C)c1ccc(NC(=O)Cn2nnc(C(=O)NCCc3ccccc3)c2N)cc1 | 7.46% |
| C#CCCCc1nc2ccccc2c(=O)n1N | 56.9% |
| CCOC(=O)N1CCN(Cc2nnc(-c3ccccc3Cl)o2)CC1 | -96.5% (active) |
| Cc1ccc(C)c(NC(=O)c2ccc(OC(=O)c3ccco3)cc2)c1 | 71.3% |
| O=C(Nc1cccc(C(F)(F)F)c1)c1ccc(N2CCNCC2)c([N+](=O)[O-])c1 | -65.3% (active) |
| CCCNC(=O)CCC(=O)N1Cc2ccccc2Oc2ncccc21 | 2.27% |
| Cc1nc(SCC(=O)NC2CCCCC2C)c(C#N)c(C)c1C (stereo unspecified) | -103% (active) |
| COC(=O)[C@H]1[C@H](CO)[C@H]2Cn3c(cccc3=O)[C@H]2N1CC1CC1 | 3.17% |
| CCc1ccccc1NC(=O)N1CCC2(CC1)Oc1ccccc1C(=O)N2Cc1ccccc1F | 6.91% |
| CC(C)NC(=O)C1CCC(Cn2c(=O)c3sccc3n(Cc3ccc(F)cc3)c2=O)CC1 (stereo unspecified) | 23.5% |
| CCOC(=O)c1c(CC(C)C)csc1/N=C/C1=C(O)CCCC1=O | -98.2% (active) |
| CCCN1C(=O)COCc2cc(-c3cccc(CO)c3)ccc21 | 6.92% |
| Cc1ccccc1CCNC(=O)C1CCN(c2nc3ccccc3nc2C(F)(F)F)CC1 | -6.7% |
| COc1ccccc1C(=O)OCC(=O)NCCNC(=O)COC(=O)c1ccccc1OC | -25.9% |
| COc1ccc2c3c([nH]c2c1)[C@@H](CO)N(C(=O)C1CC1)CC31CCN(Cc2nccs2)CC1 | -2.14% |
| O=C(/C=C\c1ccc2c(c1)OCO2)NC1(C(=O)Nc2ccc3c(c2)OCCO3)CCCCC1 | -87.5% (active) |
| CCN(C(=O)Cn1cc(S(=O)(=O)N2CCN(c3ccccc3F)CC2)c2ccccc2c1=O)c1ccc(C)c(C)c1 | 3.86% |
| O=C(NNC(=S)NC(=O)c1cn(-c2ccccc2)nc1-c1ccccc1)c1ccncc1 | 21.1% |
| Cc1ccc(C2CC2C(=O)NN)cc1 (stereo unspecified) | 7.91% |
